# Experimental data from ChEMBL document CHEMBL3988442, “University of Dundee, Small-Polar-MMV Screening Library” (2021).
# About 13,000 (27%) of roughly 48,000 compounds showed an effect of 50% or more. This is one part of the list.
# Tested on: Wolbachia pipientis
# Assay: Anti-Wolbachia Cell-Based Screen
# Format: functional
# Set-up: scale not given: in the data most compounds retested in dose-response had high values
# Settings: 5 µM
row,SMILES,Percent Effect
1,O=C(NCCOc1ccccc1)c1ccc2c(c1)C(=O)NC2=O,-4.876%
2,COCCC(=O)N1CCN(CCN(C)C)c2ncccc2C1,4.239%
3,Cc1c(C(=O)NC(C)CC(=O)c2cccs2)cnn1C (stereo unspecified),85.26%
4,CCn1cc(S(=O)(=O)NC(CO)Cc2ccccc2)cn1 (stereo unspecified),-18.17%
5,COc1c(CNC2CCN(C(=O)C(C)C)CC2)c(C(C)C)nn1C,121.5%
6,O=C(NC[C@@H]1CCCN1)c1cc(COc2cccc(C(F)(F)F)c2)[nH]n1,1.903%
7,CCc1ccc(CN2C[C@@H](C(=O)O)[C@H](c3ccccc3OC)C2)o1,-18.6%
8,CC1CCN(C(=O)C(C)N2CCc3[nH]nc(C(F)(F)F)c3C2)CC1 (stereo unspecified),-0.1757%
9,CN(C)C(=O)CCS(=O)(=O)Cc1ccn(-c2cccc(F)c2)n1,-10.5%
10,COc1ccc(N(c2ccc(C)cc2)c2ccc(C(=O)O)s2)cc1,128.9%
11,Cn1cnnc1C1CCCN(C(=O)c2cc(C3CC3)on2)C1 (stereo unspecified),107.9%
12,COCCCNc1nccc(-c2c[nH][nH]c2=O)n1,1.466%
13,CC(C)NCc1cc2n(n1)CCN(C1CCCCC1)C2,-9.171%
14,COc1ccc(CN2CC(=O)N(c3ccc(C)cc3)CC2C)cc1O (stereo unspecified),-1.266%
15,Cc1ccc(OC2(C(=O)O)CCN(C(=O)c3ccoc3C)CC2)cn1,-1.307%
16,CS(=O)(=O)N1Cc2nccn2CC(CNC(=O)c2cccnc2)C1.O=C(O)C(F)(F)F (stereo unspecified),-1.051%
17,CN(C)CCN1CCO[C@H]2CN(C(=O)C3CCOCC3)C[C@H]21,-13.47%
18,c1ccc(Oc2nccc3occc23)c(CN2CCCCC2)c1,-8.744%
19,Cc1nc(-c2ccc(CC(=O)N3CCN(C(=O)C(C)C)CC3)cc2)cs1,-9.711%
20,CNC(=O)NC(=O)Cn1cc(-c2ccccc2)cn1,-1.753%
21,Cc1cccc(NC2CCN(C(=O)Nc3ccncc3)CC2)n1,110.6%
22,CN(C)c1nccc(NCc2cc(-c3cccs3)n[nH]2)n1,108.4%
23,Cn1cc(C2CC(=O)NC23CCN(Cc2cccc(F)c2)CC3)cn1.O=C(O)C(F)(F)F (stereo unspecified),101.2%
24,Cc1cc(CNc2ccc3nc(C)sc3c2)no1,5.343%
25,Cc1ccc(-c2cc(CN(CC(N)=O)CC(C)C)on2)cc1,-24.63%
26,O=C(CO[C@@H]1CC[C@H]2[C@H]1OCCN2c1ncccn1)N1CCCC1.O=C(O)C(F)(F)F,-14.02%

row,SMILES,Percent Effect
1,CCc1csc(C2CCCN(C(=O)c3ccc(=O)n(CC)n3)C2)n1 (stereo unspecified),101.1%
2,O=C(C1CC1)N1CCN2C[C@@H](CO)[C@H](c3ccccc3)[C@H]2C1,89.49%
3,CCc1nc(C)c(C(=O)NCCNc2cnccn2)s1,1.537%
4,Cc1nnn2c1COCC(CNC(=O)c1cnoc1C)C2 (stereo unspecified),-0.1551%
5,Cc1cc(NS(=O)(=O)CC2CCCCO2)ccc1F (stereo unspecified),4.819%
6,CCC(CO)N(Cc1ccccn1)C(=O)c1cccc(C#N)c1 (stereo unspecified),-13.95%
7,CC1CN(S(=O)(=O)c2ccc(F)cc2)c2cccnc2O1 (stereo unspecified),-6.329%
8,CN1CCN(C)C(c2nnc3ccc(C(=O)N4CCOCC4)cn23)C1.O=C(O)C(F)(F)F.O=C(O)C(F)(F)F (stereo unspecified),7.547%
9,Cc1nc(CN(C)C2CCN(CC(=O)N3CCOCC3)C2)no1 (stereo unspecified),-5.301%
10,CC(NC1(CNC(=O)CC2CCCC2)CCOCC1)c1ccccc1 (stereo unspecified),-11.89%
11,COCC(=O)N1CCc2nc(C)nc(NC(C)C)c2CC1,69.97%
12,O=C(C1CCCO1)N1C[C@@H]2CCN(c3cnccn3)C[C@@H]2C1.O=C(O)C(F)(F)F (stereo partly specified),102.5%
13,COCC(=O)N(C)Cc1nc(N2CCCC2)ncc1-c1ccncc1.Cl,87.58%
14,Cc1ccc(CNC(=O)c2nc3c(o2)CN(C(=O)c2cccnc2)C3)o1.O=C(O)C(F)(F)F,-4.272%
15,CCOc1cc(C)nc(N2CCN(C(C)c3nc(C)no3)CC2)n1 (stereo unspecified),-8.841%
16,Cc1cccnc1NCCNC(=O)C1CCN(C(=O)N(C)C)CC1,-7.872%
17,CCN(Cc1ccoc1)C(=O)c1cc(S(N)(=O)=O)c(C)o1,-22.47%
18,F[C@@H]1CN(Cc2ccccc2)C[C@@H]1OCc1nc2ccccc2[nH]1,-3.249%
19,O=C(O)C(F)(F)F.O=C(c1ccc(F)cc1)N1C[C@@H]2OCCN(c3ncccn3)[C@@H]2C1,-10.32%
20,N#Cc1cccc(N2CCC(CO)(CCc3ccccc3)CC2)n1,-13.62%
21,CO[C@H]1CN(Cc2nc3ccccc3n2C)C[C@@]12CCCO2,116%
22,CCOCc1nn(C)c2c1CN(Cc1cccs1)CC2.O=C(O)C(F)(F)F,87.87%
23,CN1CCC(Oc2ccc(-n3ccnc3-c3ccncc3)cc2)CC1,114.7%
24,Cc1nnsc1CN(C)C(=O)c1ccc(CSc2nnc[nH]2)o1,17.62%
25,COCC(C)(C)NS(=O)(=O)C1CS(=O)(=O)c2ccccc21 (stereo unspecified),12.05%
26,CN(Cc1ccc(Cl)s1)C(=O)Nc1ccc(N(C)C)nc1,10.16%

row,SMILES,Percent Effect
1,CNC(=O)[C@@H]1[C@@H](c2ccccc2)CN2CCN(Cc3cc(C)no3)C[C@H]12,101.2%
2,O=C(NC1CCN(C2CC2)CC1)NC1CCOc2ccc(Br)cc21 (stereo unspecified),24.64%
3,CNC(=O)c1cccc(NC(=O)c2ccnc(N(C)C)c2)c1C,-1.756%
4,CN(CC(N)=O)S(=O)(=O)c1ccc(F)cc1F,-1.274%
5,CC(C)Oc1cc(N2C[C@@H](C)O[C@@H](C)C2)nc(N)n1,-18.9%
6,Cn1cc(CNC(=O)NCCOc2ccc(F)c(F)c2)cn1,-13.41%
7,O=C1C(N2CCOC3(CCCC3)C2)CCN1C1CC1 (stereo unspecified),15.83%
8,CNC(=O)c1cccc(CNC(C)c2cc(Cl)ccc2OC)c1 (stereo unspecified),8.961%
9,CCn1nc(C)cc1C(=O)Nc1cc(F)ccc1OCC1CCCO1 (stereo unspecified),-4.642%
10,Cc1[nH]c2ccc(Cl)cc2c1CCNc1ncnc2c1CCNC2,12.31%
11,Cc1ccc(S(=O)(=O)N2Cc3c(CN(C)C)nn(C)c3C2)cc1,-16.71%
12,CSCCC(=O)N1C[C@@H](C)[C@](O)(C(C)C)C1,109.4%
13,O=S(=O)(Cc1ccccc1Cl)NCCCN1CCCC1,-15.99%
14,COc1ccc(OC)c(C(=O)N(C)Cc2nnc3ccccn23)c1,126.3%
15,CC(=O)c1cc(C(=O)NC2(c3ccccc3)CCC2)n(C)c1,-2.692%
16,COCC(=O)NCCn1nc(-c2cc(C)oc2C)ccc1=O,96.68%
17,CS(=O)(=O)N1CCOCC12CCN(Cc1ccoc1)CC2,122%
18,CCCC1c2cccn2CCN1S(=O)(=O)N1CCOCC1 (stereo unspecified),118.3%
19,Cc1cc(-c2nn3c(C(C)C)nnc3s2)on1,113.9%
20,CCN(CC1CCCO1)C(=O)NCCNC(=O)c1ccccc1F (stereo unspecified),93.7%
21,COCCn1ccnc1CN(Cc1ccccn1)CC(C)C,-12.4%
22,CN1C(=O)CO[C@H](c2ccc(NC(=O)Cc3cccs3)cc2)[C@H]1CO,-17.64%
23,O=C(c1cc(C2CC2)on1)N1CCCC(n2cncn2)C1 (stereo unspecified),7.01%
24,CC(C)N(CC(N)=O)Cc1c(Cl)ccc2cccnc12,35.48%
25,CN1CCN2CCN(Cc3ccccc3Cn3cccn3)CC2C1 (stereo unspecified),-0.2104%
26,Cc1cc(CN(C)C2CCN(c3cccc(-c4cscn4)c3)CC2)on1,-19.07%

row,SMILES,Percent Effect
1,O=C(CCc1ccncc1)Nc1ccc(OCC2CC2)cc1,33.82%
2,Cc1nc2ccccc2n1Cc1cc(C(=O)N2C[C@@H](C)O[C@@H](C)C2)no1,-14.98%
3,O=S(=O)(c1ccc(Cl)s1)N1CCCC(c2ncc[nH]2)C1 (stereo unspecified),4.292%
4,CC(C)NC(=O)NCCn1cnc(C2CCCC2)cc1=O,-0.7993%
5,CCNC(=O)CCC(=O)Nc1nc(C)c(Cc2ccc(F)cc2)s1,-19.82%
6,CNC(=O)CN1CCCC(Cc2ccccc2OC)C1 (stereo unspecified),4.844%
7,Cn1cc(CN2CCO[C@@H]3CN(Cc4ccoc4)C[C@@H]3C2)cn1.O=C(O)C(F)(F)F.O=C(O)C(F)(F)F,9.777%
8,CN1CCN(c2cnn(Cc3ccc(S(C)(=O)=O)cc3)c(=O)c2)CC1,4.016%
9,Cc1cc(C)nc(C2CCCN2C(=O)c2coc(C)n2)n1 (stereo unspecified),95.19%
10,O=C(O)CCc1cc2n(n1)CCN(Cc1ccc3[nH]ccc3c1)C2,-14.18%
11,O=C(NCCCN1CCOCC1)c1ccn(-c2ccc3ccccn23)n1.O=C(O)C(F)(F)F,-6.828%
12,Cc1cccc(SC2CCN(C(=O)CCCS(N)(=O)=O)CC2)c1,79.05%
13,CC(C)(C)c1cnc(CN2CCC(NC(=O)CC3CCCC3)CC2)o1,1.419%
14,C=C(C)COc1ccccc1C(=O)NCCCc1nnn[nH]1,115.9%
15,Cc1cc(C)nc(CCNC(=O)C(c2ccc(F)cc2)N(C)C)n1 (stereo unspecified),7.326%
16,COC(=O)c1ccc2ccn(CC3CCCN(C)C3)c(=O)c2c1 (stereo unspecified),-29.85%
17,O=C(Cn1nc2c(cc1=O)CCCC2)N[C@@H](Cc1ccccc1)C(=O)O,3.393%
18,CCOc1ccc(CN2CCCC(c3nn(C)c(=O)n3CC)C2)cn1 (stereo unspecified),24.07%
19,Cc1cc(C(=O)N2C[C@H]3CC[C@@H]2CN(Cc2ccccn2)C3)nc(N)n1,2.343%
20,Cc1nn(C)c(N(C)C)c1CNCc1ccc(Cn2cccn2)cc1,10.8%
21,Cn1cccc1C(=O)N1CCC2(CC1)CN(c1ccccn1)CCO2.O=C(O)C(F)(F)F,-8.251%
22,COc1ccc(F)cc1CSCC(=O)N(C)C1CC1,-12.98%
23,Cc1cc(N(C)CCCn2cccn2)nc(N)n1,93.8%
